Only some compounds are listed: those with a hit (about 19% of all), similar ones and a draw of the others.
HepG2 viability – qHTS for Inhibitors of TGF-b: Cytotox Counterscreen | Potency, µM (series often up to 46.1 µM), for inactives: at the top dose activity change, negative = cytotoxicity, hits mostly cytotoxic | HepG2 CAGA-GFP viability, ATP luminescence, 18 h | AID 588856, 2011 | 410,000 tested, 0.76% active; further: potency means the concentration at half of the fitted maximal effect
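HepG2 CAGA-GFP cells (1000/well, DMEM with 1% FBS) received compound, then TGF-beta at 500 pg/mL final, and were incubated 18 hours at 37 degrees C. Viability was read by CellTiter-Glo luminescence. Media-only wells were set as complete cell-killing and DMSO as no toxicity.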
DT40 TDP1 no CPT – qHTS for Inhibitors of human tyrosyl-DNA phosphodiesterase 1 (TDP1): qHTS in cells in absence of CPT; 420,000 tested, 15% active; Potency, µM (doses to about 46.2 µM), inactives show top-dose activity change, negative = growth inhibition, actives largely listed as inhibitors; DT40 Tdp1-/- hTDP1 cells, no CPT, ATP luminescence, 48 h; further: potency means the concentration at half of the fitted maximal effect; on the % scale 0 is the no-effect control and ±100 the full control effect; nearly all actives have a fitted effect of over 55% in size
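Seeded 400 DT40-hTDP1 cells/well (vehicle DMSO, no 20 nM CPT); pinned compounds; ≥48 hr at 37 °C; CellTiter-Glo luminescence as viability measure.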
IL1B secr inh – qHTS for Inhibitors of Inflammasome Signaling: IL-1-beta AlphaLISA Primary Screen; activity change, % at 57.5 µM; AID 743279, 2014; THP-1 LPS/ATP IL-1B secretion, AlphaLISA, 16 h; stronger effect = lower value; 360,000 tested, 4.7% active; in the data active means activity change below about -50%; inconclusive means mostly about -30% to -49%; further: on the % scale 0 is the no-effect control and ±100 the full control effect
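THP-1 cells pretreated 1 hr with compounds (up to 57.5 uM final), then stimulated with LPS (250 ng/mL final) plus ATP (1.25 mM final); secreted IL-1B measured by AlphaLISA after 16 hr, decreased signal indicating inhibition.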
S-ASM inh – Inhibitors of Secretory Acid Sphingomyelinase (S-ASM): qHTS; Sphingomyelin phosphodiesterase (Homo sapiens), P17405; placental ASM, HMU-PC fluorogenic substrate, 60 min; Potency, µM (doses to about 57.5 µM), inactives show at the top dose activity change, negative = inhibition, most hits filed as inhibitors; 340,000 tested, 0.006% active; AID 504937, 2011; further: potency means the concentration at half of the fitted maximal effect
Target sequence (P17405 47-631 limits assumed): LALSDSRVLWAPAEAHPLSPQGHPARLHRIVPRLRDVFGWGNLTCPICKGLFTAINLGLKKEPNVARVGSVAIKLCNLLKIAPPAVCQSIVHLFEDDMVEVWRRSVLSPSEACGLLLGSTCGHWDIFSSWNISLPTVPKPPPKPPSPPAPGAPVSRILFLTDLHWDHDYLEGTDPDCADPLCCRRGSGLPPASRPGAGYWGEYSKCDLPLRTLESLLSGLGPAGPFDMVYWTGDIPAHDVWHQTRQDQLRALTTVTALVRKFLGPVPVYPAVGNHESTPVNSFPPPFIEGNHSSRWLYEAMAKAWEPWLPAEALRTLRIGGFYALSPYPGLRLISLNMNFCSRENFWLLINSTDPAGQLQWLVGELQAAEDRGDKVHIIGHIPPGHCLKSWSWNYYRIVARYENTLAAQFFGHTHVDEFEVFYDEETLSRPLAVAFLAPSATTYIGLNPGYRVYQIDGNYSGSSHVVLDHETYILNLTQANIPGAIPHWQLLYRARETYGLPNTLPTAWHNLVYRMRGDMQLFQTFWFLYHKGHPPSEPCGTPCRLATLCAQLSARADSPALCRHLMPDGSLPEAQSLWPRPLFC
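qHTS format. ASM enzyme prepared from human placenta hydrolyses the fluorogenic substrate HMU-PC0 (9 uM final) over 60 min at 37 °C after a 10 min compound preincubation.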
TDP1 cell CPT – qHTS for Inhibitors of human tyrosyl-DNA phosphodiesterase 1 (TDP1): qHTS in cells in presence of CPT. chicken DT40 Tdp1-/-;hTDP1 cells + 20 nM CPT, ATP luminescence, 48 h. Potency, µM (highest dose often 46.2 µM), for the others: top-dose activity change, negative = growth inhibition, usual class: inhibitors. 420,000 tested, 12% active; further: potency means the concentration at half of the fitted maximal effect; on the % scale 0 is the no-effect control and ±100 the full control effect; nearly all actives have a fitted effect of over 55% in size
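Cell growth measured by CellTiter-Glo luminescence after a minimum 48 h, 37 C compound exposure with 20 nM CPT in Tdp1-knockout DT40 cells stably expressing hTDP1, seeded 400/well; qHTS titration format.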
TGFb inhibitor – qHTS for Inhibitors of TGF-b. HepG2 CAGA-GFP TGF-b/SMAD3 reporter, GFP fluorescence, 18 h; TGF-beta stimulated, 500 pg/mL final. Potency, µM (series often up to 46.1 µM), inactives show at the highest dose activity, negative = inhibition, hits mostly inhibitors. 410,000 tested, 1.2% active. AID 588855, 2011; further: potency means the concentration at half of the fitted maximal effect; on the % scale 0 is the no-effect control and ±100 the full control effect; nearly all actives have a fitted effect of over 65% in size
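GFP signal (ex488/em500-530) from TGF-beta-stimulated HEPG2 CAGA-GFP cells, 500 pg/mL final, 18 h at 37 degrees C in DMEM plus 1% FBS, normalized to unstimulated and DMSO-stimulated controls.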
Active calls of the source: *; i = inactive; ? = inconclusive; nt = not tested or not shown; [ ] = remark or other dose. Unless noted, the call rests on the fitted dose curve; in most records, active means well fitted curve in the direction sought with a large enough effect; inconclusive means small, poorly fitted or top-dose-only effect, or another doubt; inactive means no such curve, though single readings can be large; an effect the other way counts as inactive or inconclusive.

SMILES	HepG2 viability	DT40 TDP1 no CPT	IL1B secr inh	S-ASM inh	TDP1 cell CPT	TGFb inhibitor
NS(=O)(=O)c1ccc(NC(=O)CSc2nc(Nc3ccccc3)nc(N3CCOCC3)n2)cc1	-22%	16µM*	-18	-6%	21µM*	1%
CN1CC(=O)N/C1=N\C(=O)Nc1ccc(O)cc1	-10%	5%	2	6%	11%	-10%
Cc1cn(C2OC(COC(=O)c3ccccc3)C(OC(=O)c3ccccc3)C2OC(=O)c2ccccc2)c(=O)[nH]c1=O (stereo unspecified)	-14%	?	-15	0%	23µM*	-3%
CCn1c(SCC(=O)Nc2ccc(N3CCOCC3)cc2)nnc1-c1ccncc1	25%	-15%	7	3%	-2%	-6%
CCCc1cc(=O)oc2c(C)c(OCC(=O)N3CCC[C@@H]3C(=O)O)ccc12	-10%	-14%	10	14%	-5%	-10%
Cc1cccc(NC(c2ccccc2C)c2ccc3ccc(C)nc3c2O)n1 (stereo unspecified)	-9%	15µM*	nt	nt	?	?
CC(=O)N1C(=O)c2cccc3cccc(c23)C(=O)N1C(C)=O	1%	-33%	24	1%	-5%	1%
Cc1ccc2c(CC(=O)N3CCOc4ccc(CN5CCOCC5)cc4C3)cc(=O)oc2c1	nt	-18%	nt	nt	-3%[9.04 µM]	nt
CCc1ccccc1Nc1cc(C(=O)NCCc2ccccc2)c2ccccc2n1	-36%	?	nt	nt	?	?
O=C1Nc2cc(C(=O)NCCCN3CCCC3)ccc2S/C1=C\c1ccccc1	16µM*	18µM*	-9	-17%	?	?
COC(=O)[C@@]12C[C@@H](CC(=O)N3CCSCC3)C(=O)N(Cc3ccccc3)C1=CCC(C)(C)C2	nt	?	-11	nt	-16%	nt
CN1OC[C@@H]2CN(C(=O)CCc3ccccc3)[C@H](c3ccccc3Br)C[C@@H]21	1%	-23%	-16	nt	-22%	-9%
COc1ccc(CNc2ncnc3onc(-c4ccc(F)cc4)c23)cc1	-43%	29µM*	nt	nt	21µM*	1%
CCOc1ccc(-c2noc(-c3csc([C@@H]4C[C@H](O)[C@@H](CO)O4)n3)n2)cc1	-2%	23µM*	-10	nt	?	-18%
Cc1cc(C)c(C(=O)NC2CC(C)(C)Cc3c2cnn3-c2cccc(F)c2)[nH]1 (stereo unspecified)	5%	?	-4	0%	?	?
CCOc1ccc(NC(=O)CN(C)C(=O)CSCc2c(C)noc2C)cc1OCC	-8%	?	4	1%	-16%	-11%
CCN1C[C@@H]2[C@@H]3C(=O)N(C)C(=O)[C@@H]3[C@](Cc3ccccc3)(C1=O)N2C(=O)c1ccc(F)cc1	27%	5%	23	5%	2%	8%
CCN1CCCC1CNC(=O)c1cnn(-c2nccc(-c3cc(OC)ccc3OC)n2)c1C (stereo unspecified)	nt	-23%	nt	nt	10%	nt
O=C(Cn1cccc1)N1CCc2ccccc21	-15%	-6%	-7	0%	-19%	-5%
CCOC(=O)c1ccc(NC(=O)c2nc(SC(C)C)ncc2Cl)cc1	-24%	16µM*	nt	nt	16µM*	-19%
O=C(CCN1CCc2ccccc2CC1)c1ccc2c(c1)OCCO2	1.4µM*	4.1µM*	-58*	0%	4.6µM*	?

Screening data (PubChem)
